This is an account of results in PubChem BioAssay.

What is called viability is a read-out of living cells in per cent, often relative to untreated cells. As usually defined, the inhibition is the relative decrease from the control value, in per cent. As a reminder, the remaining activity is the signal under treatment as a percentage of the control signal.

Experiment [1] in a line: yeast 75Q aggregation reduction – 75Q-TubU reporter (AID 1593). To be noted: Yeast 75Q polyglutamine aggregation reporter.
The nature of experiment [2]: restoration of touch response, mutant HTT neurons – whole organism, C. elegans mechanosensory neurons, N-terminal huntingtin (AID 1599). The following applies: C. elegans polyQ-huntingtin mechanosensory neurons, stronger effect = higher value.
A short description of experiment [3]: blockers of cytochrome c efflux from mitochondria – biochemical, purified mitochondria (AID 1603).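 Also: mouse liver mitochondria challenged with calcium chloride; signal normalized to the plate average as 100%.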 The following applies: stronger effect = lower value.
The nature of experiment [4]: polyglutamine aggregate formation blockers (AID 1604). To be noted: polyglutamine-induced protein aggregation inhibition assay; stronger effect = higher value; tested at 2.5 µM.
Experiment [5] is described as follows: glutamate transport activators, MN-1 cells, MN-1 cell line (AID 1612).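 Also: tested at 1 µM final; 0% = mean of DMSO vehicle wells on each plate; positive means more glutamate uptake than control and negative means less.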 The following applies: MN-1 motor neuron cells, stronger effect = higher value.
Experiment [6] is described as follows: 75Q-TubH aggregate inhibition, S. cerevisiae, yeast (AID 1616). The following applies: S. cerevisiae 75Q-TubH polyglutamine aggregation suppression; stronger effect = higher value.
The nature of experiment [7]: P. berghei load reduction in hepatocytes – cell-based, HepG2, luciferase luminescence, HepG2 viability, primary screen (AID 624349; in the data active = parasite load remaining mostly below about 12%, no sharp cut-off; inactive = mostly above about 10%;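 also: 100% = mean of DMSO negative control wells on the same plate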). To be noted: P. berghei liver stage in HepG2, luciferase luminescence, concentration not given here; parasite load remaining: stronger effect = lower value; viability: measured here: HepG2 viability without parasites.
Experiment [8] is described as follows: EMT-state selective cytotoxicity in co-culture – imaging, PC-3E GFP, TEM4-18 mCherry, primary screen (AID 1345086;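 active = compounds killing one labelled cell type while sparing the other, by normalised counts and ratio limits, not self-fluorescent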;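 as to all read-outs here: cells exposed to compound for 72 h before imaging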;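 as to red/green cell ratio (normalised): normalised mesenchymal count divided by normalised epithelial count so high means epithelial killing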). The following applies: PC-3E GFP / TEM4-18 mCherry co-culture, imaging cell counts, at 1 µM; for red/green cell ratio (normalised): actives lie on both sides.
Experiment [9] is described as follows: viability loss with induced miR-34 in A549 – imaging, A549 dox-inducible miR-34, nuclei and caspase counts, primary screen (AID 1347080;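 active = compounds whose cell count with miR-34 switched on is under 0.7 times the count with it off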). To be noted: A549 miR-34 inducible, Hoechst nuclei count, 48 h.
A short description of experiment [10]: compounds altering circadian rhythm period length – cell-based, LOPAC library, luminescence reporter (AID 2774).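 Also: values are relative to mean of DMSO wells on each plate.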 To be noted: circadian reporter cells, at 7 µM, actives lie on both sides.
Experiment [11] concerns Hepatitis C virus NS3 helicase. The experiment is described as follows: blockers of NS3h binding to ssDNA – biochemical, fluorescence polarization, LOPAC1280 library, primary screen (AID 687035; in the data active = inhibition above about 37%). To be noted: Purified HCV NS3 helicase, Cy5-dT15 ssDNA binding fluorescence polarization; stronger effect = higher value; concentration not given here.
Experiment [12] in a line: compounds altering Cy5-DNA-NS3h complex signal – biochemical, LOPAC1280, artefact control for HCV NS3 helicase inhibitor project (AID 687037). The following applies: Cy5-DNA-NS3h complex fluorescence interference counterscreen. For orientation: The purpose of a counterscreen is to sort out artefacts and off-target activity.
Experiment [13] has as its system Aerobactin synthetase IucA (Klebsiella pneumoniae). Put plainly: inhibition of K. pneumoniae IucA enzyme – biochemical, Tocris library, absorbance (AID 1345561).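 Also: 100% = enzyme without compound and 0% = no enzyme.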 To be noted: purified IucA enzyme assay, absorbance (OD) read-out; stronger effect = lower value;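 tested at 8 µM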.
For experiment [14], the system named is Aerobactin synthetase IucA (Klebsiella pneumoniae, hypervirulent). Put plainly: biochemical IucA inhibition screen of LOPAC library by absorbance (AID 1346212).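 Also: 100% = no compound wells and 0% = no enzyme wells.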 To be noted: IucA enzyme assay, absorbance (OD) readout; stronger effect = lower value;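 tested at 8 µM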.
Experiment [15] is described as follows: blockers of cellular phospholipid synthesis – cell-based, LOPAC library, screen 4, primary screen (AID 1347384). To be noted: animal cells, phospholipid biosynthesis inhibition screen; at 10 µM.
Experiment [16] can be described thus: galactose survival enhancers in mitochondrial complex I cybrids – cell-based, galactose medium, ATP luminescence, primary screen (AID 1645843;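 active = z-score of at least 1.8 in each of two replicates, scored against plate mean and spread of sample wells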;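 also: positive z means more ATP and so rescue of galactose-driven cybrid death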). The following applies: complex I mutant cybrid cells, 72 h, stronger effect = higher value.
Experiment [17] can be described thus: compounds altering viability of human ES cells (AID 493140).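 Also: cells exposed to compounds for four days before counting.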 To be noted: human embryonic stem cell survival screen; stronger effect = higher value.
The subject of experiment [18] is Aerobactin synthetase IucA (Klebsiella pneumoniae hvKP1). The experiment is described as follows: IucA enzyme inhibition, primary screen, biochemical, Spectrum library (AID 1346200).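 Also: 100% = wells without compound and 0% = wells lacking enzyme.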 To be noted: malachite green pyrophosphate, A620, at 8 µM, stronger effect = lower value.
In experiment [19] the target is Mitogen-activated protein kinase 7 (Homo sapiens) (UniProt Q13164). Put plainly: Gal4-ERK5 driven luciferase induction – cell-based, HTS, primary screen (AID 1508626;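 active = luciferase signal above three times the same-plate solvent-only control wells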;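 also: luciferase driven by Gal4-ERK5 fusion binding five Gal4 sites before minimal TATA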). The following applies: HeLa Gal4-ERK5 transactivation, 18 h, at 5 µM, stronger effect = higher value.
Sequence of Mitogen-activated protein kinase 7 (Homo sapiens) (Q13164 whole entry, looked up, the tested form may be a part): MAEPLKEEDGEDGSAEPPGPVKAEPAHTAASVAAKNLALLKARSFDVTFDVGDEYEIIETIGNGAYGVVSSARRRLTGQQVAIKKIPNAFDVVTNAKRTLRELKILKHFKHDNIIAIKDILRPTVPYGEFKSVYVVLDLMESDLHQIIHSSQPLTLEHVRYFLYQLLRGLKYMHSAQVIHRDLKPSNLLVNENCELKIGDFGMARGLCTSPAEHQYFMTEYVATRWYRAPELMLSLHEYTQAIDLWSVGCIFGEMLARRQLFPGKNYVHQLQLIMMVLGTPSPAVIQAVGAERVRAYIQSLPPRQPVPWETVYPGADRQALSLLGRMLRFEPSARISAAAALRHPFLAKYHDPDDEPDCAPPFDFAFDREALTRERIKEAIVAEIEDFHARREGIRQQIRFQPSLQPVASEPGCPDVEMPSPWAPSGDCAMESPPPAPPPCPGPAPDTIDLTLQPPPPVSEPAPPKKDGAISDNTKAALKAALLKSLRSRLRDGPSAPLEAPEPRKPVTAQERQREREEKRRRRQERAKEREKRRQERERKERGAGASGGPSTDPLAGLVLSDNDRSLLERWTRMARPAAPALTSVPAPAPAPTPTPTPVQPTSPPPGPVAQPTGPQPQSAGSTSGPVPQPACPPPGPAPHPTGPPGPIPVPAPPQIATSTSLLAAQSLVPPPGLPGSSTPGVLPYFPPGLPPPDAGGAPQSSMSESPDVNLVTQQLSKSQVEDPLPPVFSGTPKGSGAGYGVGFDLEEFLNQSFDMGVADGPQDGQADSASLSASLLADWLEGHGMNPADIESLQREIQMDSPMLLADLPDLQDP
Where [20] appears, read: measured here: epithelial PC-3E GFP cell survival.
Setting [21] is: measured here: mesenchymal TEM4-18 mCherry cell survival.
The mark [22] stands for this setting: measured here: relative caspase fold change +Dox/-Dox.
[23] abbreviates: measured here: total cells with miR-34 induction, stronger effect = lower value.
Setting [24] is: measured here: total cells without miR-34 induction.

The structures appear in SMILES notation. Values joined by “and” are separate entries in the source; they are usually repeats but may differ in a detail not shown here. Equal entries are not always repeated. For some assays here: Results with a measured potency or affinity are listed apart. More than one record can exist for a structure, and the calls need not agree. Active and inactive are the calls of the source. Unless noted, no rule for the calls is given here.

Compound `CO[C@H]1[C@H](O)[C@@H](O[C@H]2CC[C@]3(C=O)C4CC[C@]5(C)[C@@H](C6=CC(=O)OC6)CC[C@]5(O)C4CC[C@@H]3C2)O[C@@H](C)[C@@H]1O` (stereo partly specified) registered a score in experiment [1] of 1.12. The same compound returned a rescue above control in experiment [2] of -6.49. Further, the cytochrome c release ratio in [3] was 1.41. Besides, the inhibition of aggregation in experiment [4] is 0%. This compound showed a glutamate uptake change in experiment [5] of 3.74%. Also, the aggregation suppression score in [6] was determined as 1.22. Further, the parasite load remaining in experiment [7] was 56.4% (inactive). For the same compound, the viability in [7] stood at 41.4%. The red/green cell ratio (normalised) in experiment [8] was 0.18 (inactive). In addition, the normalised cell number in experiment [8] (setting [20]) was found to be 0.18; in [8] (setting [21]) it was 0.03.

On to `O1[As]2O[As]3O[As]1O[As](O2)O3`, for which the parasite load remaining in experiment [7] was 61.8% (inactive). The viability in experiment [7] was determined as 103%. In experiment [8], the red/green cell ratio (normalised) was 0.77 (inactive). Also, the normalised cell number came to 1.19 in experiment [8] (setting [20]) and 0.92 in experiment [8] (setting [21]). Further, the values for the fold change in experiment [9] (stronger effect = lower value) and in experiment [9] (setting [22]) were 0.844 (inactive) and 2.16, respectively. The cell count in [9] (setting [23]) was 11700; in experiment [9] (setting [24]) it was 13900.

On to `CC1=NN=C(c2ccc(N)cc2)c2cc3c(cc2C1)OCO3`, for which the period change in experiment [10] was 0.095 h (inactive). For the same compound, the inhibition in [11] was 3% (inactive). Moreover, the fluorescence ratio (interference) in experiment [12] was 1 (inactive). Also, the remaining activity was 114% (inactive) in experiment [13] and 78.1% (inactive) in [14]. Besides, the fold change was 1.05 (inactive) and 1 (inactive) in experiment [9] (stronger effect = lower value); 0.665 and 1.11 in experiment [9] (setting [22]). Besides, the cell count in experiment [9] (setting [23]) was 10000 and 7840; in experiment [9] (setting [24]) it was 9520 and 7820. Moreover, the result in experiment [15] was inactive. The z-score in experiment [16] is 0.825 (inactive) and 4.29 (active).

As to `Oc1ccc2c3c1O[C@H]1c4[nH]c5c(c4C[C@@]4(O)[C@@H](C2)N(CC2CC2)CC[C@]314)C[C@@]1(O)[C@H]2Cc3ccc(O)c4c3[C@@]1(CCN2CC1CC1)[C@H]5O4`, the period change in experiment [10] was -0.025 h (inactive). In addition, in experiment [11], the inhibition was -2% (inactive). Also, in experiment [12], the fluorescence ratio (interference) was 1 (inactive). In addition, the remaining activity in experiment [13] was 103% (inactive); in experiment [14] it was 120% (inactive). Further, the fold change in experiment [9] (stronger effect = lower value) was 1.09 (inactive) and 0.956 (inactive); in [9] (setting [22]), 1.04 and 0.836. The cell count in experiment [9] (setting [23]) is 10400 and 9420; in experiment [9] (setting [24]), 9540 and 9850. The z-score in [16] is 0.855 (inactive) and 1.22 (inactive).

For `C/C(O)=C(\C#N)C(=O)Nc1cc(Br)ccc1Br`, the period change in [10] was 0.265 h (inactive). Also, the survival in [17] was 124 (inactive). Further, the inhibition in experiment [11] is 1% (inactive). Moreover, the fluorescence ratio (interference) in experiment [12] was 1 (inactive). In addition, the remaining activity in experiment [13] was 116% (inactive); in experiment [14], 112% (inactive). Moreover, the fold change in experiment [9] (stronger effect = lower value) is 1.11 (inactive) and 0.867 (inactive); in experiment [9] (setting [22]), 0.986 and 2.29. Also, the cell count was 5190 and 8220 in experiment [9] (setting [23]); 4660 and 9480 in experiment [9] (setting [24]). Besides, in experiment [16], the z-score is 2.97 (active).

For the compound `Cc1ccc(C[N+](C)(C)C)o1`, the remaining activity in experiment [13] was 126% (inactive). For the same compound, in experiment [18], the activity remaining is 106% (inactive). The fold change was 0.971 (inactive) in experiment [9] (stronger effect = lower value, cell number ratio, induced over uninduced) and 0.883 in experiment [9] (setting [22]). Also, the cell count in [9] (setting [23]) is 9440; in experiment [9] (setting [24]) it was 9720. For the same compound, in [19], the luciferase signal was 100 AU (inactive). Also, in experiment [16], the z-score is 0.545 (inactive).

With `c1ccc2c(c1)[I+]c1ccccc1-2`, the period change in [10] was -1.22 h (inactive). In [11], the inhibition was -5% (inactive). Further, the fluorescence ratio (interference) in experiment [12] is 1 (inactive). Moreover, the remaining activity in experiment [13] was 106% (inactive); in experiment [14], 103% (inactive). The fold change is 1.1 (inactive) and 0.717 (inactive) and 0.928 (inactive) in experiment [9] (stronger effect = lower value); 1.26 and 1.66 and 0.513 in [9] (setting [22]). Moreover, the cell count is 1170 and 692 and 1240 in experiment [9] (setting [23]); 1070 and 966 and 1340 in [9] (setting [24]). Besides, the compound was classed as active in experiment [15]. Besides, the z-score in experiment [16] was -1.03 (inactive) and -1.25 (inactive).
